{
  "source": "PubChem BioAssay (NCATS)",
  "key": {"[1]": {"test": "AP1 Signaling Pathway (AID 357); also: % is scaled to controls: 0 for no effect and ±100 for the full control effect", "details": "ME-180 AP-1-bla reporter, EGF-induced, beta-lactamase ratio, 5 h; at 17.2 µM (top of the series) unless noted", "summary_of_the_method": "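Read-out was the 460nm/530nm emission ratio (excitation 405nm) after CCF4 loading for 2.5 hours at room temperature. Cells carried an AP-1-driven beta-lactamase reporter, were stimulated with EC50 EGF plus compound for 5 hours, and AC50 values came from titrations.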"}, "[2]": {"test": "Stat Signaling Pathway (AID 446);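 also: ME-180 cervical cancer cells given 40 pM IL-6 alongside compound; % is scaled to controls: 0 for no effect and ±100 for the full control effect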", "details": "ME-180 SIE beta-lactamase reporter, IL-6 stimulated, 5 h; at 17.2 µM (top of the series) unless noted", "summary_of_the_method": "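Compound effects on IL-6-induced STAT reporter activity were measured in ME-180 cells. After overnight culture, cells were co-treated with 40 pM IL-6 for 5 hrs before beta-lactamase substrate loading at room temperature.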"}, "[3]": {"molecular_target": "Glucocorticoid receptor (Homo sapiens) (UniProt P04150)", "sequence (P04150 whole entry, looked up, the tested form may be a part)": "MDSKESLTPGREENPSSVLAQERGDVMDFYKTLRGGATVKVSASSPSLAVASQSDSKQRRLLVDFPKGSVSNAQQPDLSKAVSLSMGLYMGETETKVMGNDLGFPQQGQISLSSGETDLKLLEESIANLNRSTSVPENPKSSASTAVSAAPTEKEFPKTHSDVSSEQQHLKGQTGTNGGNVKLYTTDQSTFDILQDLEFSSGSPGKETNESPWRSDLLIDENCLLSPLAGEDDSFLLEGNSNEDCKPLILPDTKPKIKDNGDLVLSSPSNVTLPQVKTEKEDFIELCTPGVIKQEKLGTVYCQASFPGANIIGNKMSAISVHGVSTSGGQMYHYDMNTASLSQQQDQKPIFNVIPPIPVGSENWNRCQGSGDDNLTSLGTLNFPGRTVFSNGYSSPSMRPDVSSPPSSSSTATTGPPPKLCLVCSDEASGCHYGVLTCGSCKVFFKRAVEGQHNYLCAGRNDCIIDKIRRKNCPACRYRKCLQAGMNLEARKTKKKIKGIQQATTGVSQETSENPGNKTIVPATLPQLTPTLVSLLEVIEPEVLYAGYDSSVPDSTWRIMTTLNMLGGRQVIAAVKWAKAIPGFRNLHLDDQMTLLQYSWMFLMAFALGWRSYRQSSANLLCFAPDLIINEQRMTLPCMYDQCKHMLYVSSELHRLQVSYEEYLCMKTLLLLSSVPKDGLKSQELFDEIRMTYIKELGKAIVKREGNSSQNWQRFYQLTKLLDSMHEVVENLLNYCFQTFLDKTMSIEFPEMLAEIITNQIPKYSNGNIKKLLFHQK", "test": "GR-GFP Redistribution (AID 450;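 active = compounds whose dose series gives a full or clear partial fitted curve of increased nuclear translocation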; also: potency is read from the fitted curve at half-maximal effect)"}, "[4]": {"test": "qHTS Assay for Identification of Small Molecule Agonists for Hypoxia Response Element Signaling Pathway (AID 914; active = well fitted activation curve with a large enough effect in the signal ratio, with a control signal flat, not every such curve was filed as active; the % refers to the signal ratio; also: potency is read from the fitted curve at half-maximal effect; as to activation: % of control where 0% means no effect)", "details": "ME-180 HRE-bla reporter, beta-lactamase ratio, CoCl2, 17 h; activation: active compounds read high", "summary_of_the_method": "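HRE-bla ME-180 assay for agonist-like enhancement of an EC50 CoCl2 stimulus: 17 h at 37 degrees Celsius, CCF4 for 2.5 h, ratiometric 460/530 nm signal converted to %Activity and fitted to AC50.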"}, "[5]": {"molecular_target": "Glucocorticoid receptor (Homo sapiens) (UniProt P04150)", "test": "GR-EFC Redistribution (AID 451; calls by dose curve; also: potency is read from the fitted curve at half-maximal effect)", "details": "CHO-K1 GR-EFC translocation, beta-gal luminescence, 2 h", "summary_of_the_method": "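CHO-K1 cells stably expressing nuclear-localized β-gal enzyme acceptor and GR fused C-terminally to the enzyme donor fragment; ligand-driven nuclear translocation restores β-gal by complementation. Compounds titrated up to 46 uM final, 2 h at 37 °C; luminescence read.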"}, "[6]": {"molecular_target": "Mitogen-activated protein kinase 10 (Mus musculus) (UniProt Q61831)", "test": "JNK3 AlphaScreen Assay (AID 530); also: % is scaled to controls: 0 for no effect and ±100 for the full control effect", "summary_of_the_method": "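Biotinylated GST-cJun(1-79) served as substrate for JNK3 in HepG2 lysates stimulated with IL-1beta and TNF-alpha. ATP was 10 uM final, pH 7.6. Ser73 phosphorylation was quantified by AlphaScreen (680 nm excitation).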"}, "[7]": {"molecular_target": "Guanine nucleotide-binding protein G(i) subunit alpha-1 (Homo sapiens) (UniProt P63096)", "sequence (P63096 whole entry, looked up)": "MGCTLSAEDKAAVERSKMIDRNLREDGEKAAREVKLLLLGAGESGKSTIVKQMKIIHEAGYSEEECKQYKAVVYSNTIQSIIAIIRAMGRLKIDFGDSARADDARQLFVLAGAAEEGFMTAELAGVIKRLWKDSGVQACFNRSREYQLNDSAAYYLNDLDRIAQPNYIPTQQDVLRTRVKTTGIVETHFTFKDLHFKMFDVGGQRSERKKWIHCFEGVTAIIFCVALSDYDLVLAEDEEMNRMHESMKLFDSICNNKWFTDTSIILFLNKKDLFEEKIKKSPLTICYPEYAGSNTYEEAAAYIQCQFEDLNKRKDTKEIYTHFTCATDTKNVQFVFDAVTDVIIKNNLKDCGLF", "test": "qHTS Assay for Inhibitors of RGS12 GoLoco Motif Activity (Green Fluorophore) (AID 879; active = well fitted curve in the direction sought with a large enough effect; an effect the other way counts as inactive or inconclusive;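 also: 0% = labeled peptide with Gαi1 and full inhibition = labeled peptide alone without protein; negative values mean loss of peptide binding seen as reduced polarization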)", "summary_of_the_method": "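A drop in FITC polarization marked displacement of the FITC-tagged RGS12 GoLoco peptide (10 nM) from Gαi1 (50 nM). Compounds were incubated 10 min at room temperature in Tris pH 7.5 buffer containing 150 mM NaCl, 0.1 mM GDP and 0.05% NP40; unlabeled peptide titration served as control.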"}, "[8]": {"molecular_target": "Cytochrome P450 3A4 (Homo sapiens) (UniProt P08684)", "sequence (P08684 whole entry, looked up)": "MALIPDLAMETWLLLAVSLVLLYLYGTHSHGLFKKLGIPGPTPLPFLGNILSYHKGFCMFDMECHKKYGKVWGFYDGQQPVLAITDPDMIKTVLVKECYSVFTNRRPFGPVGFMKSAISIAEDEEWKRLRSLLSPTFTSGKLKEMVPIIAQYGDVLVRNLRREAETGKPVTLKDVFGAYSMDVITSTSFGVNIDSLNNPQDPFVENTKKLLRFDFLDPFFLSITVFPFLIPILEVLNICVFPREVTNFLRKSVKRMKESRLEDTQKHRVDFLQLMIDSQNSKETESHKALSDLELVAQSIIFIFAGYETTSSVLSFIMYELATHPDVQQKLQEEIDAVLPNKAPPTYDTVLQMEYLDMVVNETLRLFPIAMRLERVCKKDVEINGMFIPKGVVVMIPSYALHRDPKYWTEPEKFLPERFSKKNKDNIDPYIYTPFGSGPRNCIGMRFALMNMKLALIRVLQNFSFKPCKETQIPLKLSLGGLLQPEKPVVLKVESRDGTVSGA", "test": "qHTS Assay for Inhibitors and Substrates of Cytochrome P450 3A4 (AID 884; active = well fitted curve in the direction sought with a large enough effect; an effect the other way counts as inactive or inconclusive; also: % is scaled to controls: 0 for no effect and ±100 for the full control effect; nearly all actives have a fitted effect of over 50% in size)", "summary_of_the_method": "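Luminescent readout of luciferin produced by CYP3A4 (20 nM) dealkylation of Luciferin-PPXE, 25 uM (its KM). NADPH-driven reaction ran 60 min at RT after 10 min compound preincubation; data scaled to 57 uM ketoconazole as 100% inhibition.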"}, "[9]": {"molecular_target": "Cytochrome P450 3A4 (Homo sapiens) (UniProt P08684)", "test": "qHTS Assay for Activators of Cytochrome P450 3A4 (AID 885; active = well fitted curve in the direction sought with a large enough effect; an effect the other way counts as inactive or inconclusive; also: potency is read from the fitted curve at half-maximal effect; nearly all actives have a fitted effect of over 65% in size)", "summary_of_the_method": "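CYP3A4 activity: Luciferin-PPXE O-dealkylation, 25uM substrate, 200mM KPO4, RT throughout. Read-out is luciferase luminescence; higher values reflect activation.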"}, "[10]": {"molecular_target": "Cytochrome P450 2D6 (Homo sapiens) (UniProt P10635)", "sequence (P10635 whole entry, looked up)": "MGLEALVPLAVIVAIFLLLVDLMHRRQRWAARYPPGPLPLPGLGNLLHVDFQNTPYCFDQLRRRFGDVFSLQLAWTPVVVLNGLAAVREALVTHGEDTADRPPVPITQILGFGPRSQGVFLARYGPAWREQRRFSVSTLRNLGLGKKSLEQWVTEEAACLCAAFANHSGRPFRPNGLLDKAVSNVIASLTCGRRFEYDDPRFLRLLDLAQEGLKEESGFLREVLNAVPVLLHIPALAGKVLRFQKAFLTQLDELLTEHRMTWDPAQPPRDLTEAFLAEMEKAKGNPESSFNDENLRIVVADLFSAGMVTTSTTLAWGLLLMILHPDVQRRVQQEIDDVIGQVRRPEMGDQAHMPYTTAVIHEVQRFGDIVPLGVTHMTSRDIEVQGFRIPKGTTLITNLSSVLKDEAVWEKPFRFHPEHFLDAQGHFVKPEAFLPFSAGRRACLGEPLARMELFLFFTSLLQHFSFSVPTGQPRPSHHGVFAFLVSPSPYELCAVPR", "test": "qHTS Assay for Inhibitors and Substrates of Cytochrome P450 2D6 (AID 891; active = well fitted curve in the direction sought with a large enough effect; an effect the other way counts as inactive or inconclusive; also: potency is read from the fitted curve at half-maximal effect; nearly all actives have a fitted effect of over 60% in size)", "summary_of_the_method": "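Luminescent read-out of luciferin formed by 5 nM human CYP2D6 demethylating 30 uM Luciferin-ME EGE (Km level) over 60 min at room temperature after NADPH regeneration addition. Data normalized to full inhibition by 1.43 uM quinidine.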"}, "[11]": {"molecular_target": "Muscarinic acetylcholine receptor M1 (Rattus norvegicus) (UniProt P08482)", "sequence (P08482 whole entry, looked up)": "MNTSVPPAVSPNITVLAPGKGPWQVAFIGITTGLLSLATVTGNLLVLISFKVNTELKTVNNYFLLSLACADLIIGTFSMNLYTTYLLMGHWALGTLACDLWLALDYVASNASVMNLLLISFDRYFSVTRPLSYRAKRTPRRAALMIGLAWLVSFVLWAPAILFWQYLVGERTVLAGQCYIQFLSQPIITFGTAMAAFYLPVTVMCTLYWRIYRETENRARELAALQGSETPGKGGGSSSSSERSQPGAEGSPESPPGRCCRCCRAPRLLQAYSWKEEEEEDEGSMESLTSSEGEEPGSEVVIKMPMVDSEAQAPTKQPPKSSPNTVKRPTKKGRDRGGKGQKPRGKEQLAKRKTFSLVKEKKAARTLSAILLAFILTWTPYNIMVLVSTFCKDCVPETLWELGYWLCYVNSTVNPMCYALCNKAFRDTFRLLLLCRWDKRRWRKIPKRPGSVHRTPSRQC", "test": "qHTS Assay for Antagonists of Acetylcholine Muscarinic M1 Receptor: Kinetic Measurement of Intracellular Calcium Response (AID 943; active = well fitted curve in the direction sought with a large enough effect; an effect the other way counts as inactive or inconclusive; also: potency is read from the fitted curve at half-maximal effect; nearly all actives have a fitted effect of over 75% in size)", "summary_of_the_method": "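Quantitative HTS in CHO-M1 (rat receptor) cells: 10 min compound exposure ahead of 100 nM carbachol, Fluo-4 fluorescence followed 4 min, value expressed as peak-to-basal ratio.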"}, "[12]": {"molecular_target": "Muscarinic acetylcholine receptor M1 (Rattus norvegicus) (UniProt P08482)", "test": "qHTS Assay for Antagonists of Acetylcholine Muscarinic M1 Receptor: Measurement of IP-One Response (AID 944; active = well fitted curve in the direction sought with a large enough effect; an effect the other way counts as inactive or inconclusive; also: potency is read from the fitted curve at half-maximal effect; nearly all actives have a fitted effect of over 75% in size)", "summary_of_the_method": "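Antagonism was measured as loss of carbachol-driven (EC80) IP1 accumulation in CHO cells carrying rat M1, using a homogeneous IP-One TR-FRET kit read at 620 and 665 nm.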"}, "[13]": {"molecular_target": "Pyruvate kinase (Leishmania mexicana) (UniProt Q27686)", "sequence (Q27686 2-499 E452W)": "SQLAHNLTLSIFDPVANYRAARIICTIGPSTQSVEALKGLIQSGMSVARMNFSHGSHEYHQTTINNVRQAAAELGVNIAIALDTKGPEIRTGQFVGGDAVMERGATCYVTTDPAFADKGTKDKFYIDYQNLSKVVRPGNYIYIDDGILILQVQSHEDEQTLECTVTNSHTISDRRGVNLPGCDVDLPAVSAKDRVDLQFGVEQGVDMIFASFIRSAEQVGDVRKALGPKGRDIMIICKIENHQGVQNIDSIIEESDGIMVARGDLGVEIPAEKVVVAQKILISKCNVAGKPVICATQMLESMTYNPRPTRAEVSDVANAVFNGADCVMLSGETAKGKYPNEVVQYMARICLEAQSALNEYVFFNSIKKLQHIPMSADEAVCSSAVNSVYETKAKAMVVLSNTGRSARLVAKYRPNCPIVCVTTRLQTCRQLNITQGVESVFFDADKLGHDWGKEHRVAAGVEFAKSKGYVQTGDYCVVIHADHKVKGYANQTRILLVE", "test": "qHTS Validation Assay for Inhibitors of Leishmania Mexicana Pyruvate Kinase (AID 945; active = well fitted curve in the direction sought with a large enough effect; an effect the other way counts as inactive or inconclusive;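 also: 0% = DMSO only neutral control wells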)", "summary_of_the_method": "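Eight-point qHTS titrations; enzyme 0.2 nM LmPYK (E451W mutant); substrates 0.5 mM PEP, 0.1 mM ADP; 7 mM MgCl2; 1 h room temperature; PKLight luminescence normalized to neutral control.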"}, "[14]": {"molecular_target": "Pyruvate kinase PKM (Homo sapiens) (UniProt P14618)", "sequence (P14618 whole entry, looked up)": "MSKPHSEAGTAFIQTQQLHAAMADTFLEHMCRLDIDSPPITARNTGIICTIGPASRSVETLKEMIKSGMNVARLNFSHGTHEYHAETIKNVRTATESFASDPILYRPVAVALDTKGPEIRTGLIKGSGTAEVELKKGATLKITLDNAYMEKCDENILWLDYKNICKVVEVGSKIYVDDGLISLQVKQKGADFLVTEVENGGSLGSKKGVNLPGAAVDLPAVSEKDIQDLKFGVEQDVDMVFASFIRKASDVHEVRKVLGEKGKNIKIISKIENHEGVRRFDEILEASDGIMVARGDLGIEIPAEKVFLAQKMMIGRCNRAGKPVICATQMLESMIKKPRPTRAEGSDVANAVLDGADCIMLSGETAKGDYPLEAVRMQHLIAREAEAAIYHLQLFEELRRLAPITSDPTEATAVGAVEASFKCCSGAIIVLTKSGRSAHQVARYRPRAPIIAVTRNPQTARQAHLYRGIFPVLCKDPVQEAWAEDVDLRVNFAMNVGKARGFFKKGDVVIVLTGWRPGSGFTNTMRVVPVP", "test": "qHTS Assay for Activators of Human Muscle Pyruvate Kinase (AID 954; active = well fitted curve in the direction sought with a large enough effect, not every such curve was filed as active;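 also: 0% = uninhibited enzyme and -100% = no enzyme or full thiadiazolimine inhibition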)", "summary_of_the_method": "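A coupled luminescent readout tracked ATP made from ADP by purified PKM2. Final conditions included 0.1 nM enzyme, PEP and ADP at 0.5 and 0.1 mM, pH 7.2 imidazole buffer with BSA, and a one-hour room-temperature reaction.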"}, "[15]": {"molecular_target": "Alpha-galactosidase A (Homo sapiens) (UniProt P06280)", "sequence (P06280 whole entry, looked up)": "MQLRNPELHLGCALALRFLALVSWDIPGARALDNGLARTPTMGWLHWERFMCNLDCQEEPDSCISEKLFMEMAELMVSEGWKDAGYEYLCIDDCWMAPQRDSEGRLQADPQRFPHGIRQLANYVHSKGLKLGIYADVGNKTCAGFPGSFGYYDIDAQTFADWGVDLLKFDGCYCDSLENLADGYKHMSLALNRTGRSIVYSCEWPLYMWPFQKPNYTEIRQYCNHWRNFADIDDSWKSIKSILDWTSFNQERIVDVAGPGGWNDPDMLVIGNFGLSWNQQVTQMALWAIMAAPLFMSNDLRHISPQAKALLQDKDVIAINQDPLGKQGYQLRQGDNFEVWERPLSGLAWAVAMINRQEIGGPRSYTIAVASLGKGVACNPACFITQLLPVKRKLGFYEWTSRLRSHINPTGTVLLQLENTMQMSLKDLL", "test": "Counterscreen for Glucocerebrosidase Inhibitors: qHTS Assay for Human alpha-Galactosidase at pH 4.5 (AID 992; active = well fitted curve in the direction sought with a large enough effect; an effect the other way counts as inactive or inconclusive; also: 0% is about no effect)", "summary_of_the_method": "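Citrate buffer pH 4.5, Tween-20 0.005%. Enzyme 2 nM, substrate 80 uM, 20 min RT. Stop pH 10. Fluorescence Ex 365/Em 440. AC50 by Hill fit.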"}, "[16]": {"molecular_target": "alpha-glucosidase (Oryza sativa, rice) (UniProt Q653V4)", "test": "Counterscreen for Glucocerebrosidase Inhibitors: qHTS Assay for Rice alpha-Glucosidase at pH 5.0 (AID 997; active = well fitted curve in the direction sought with a large enough effect; an effect the other way counts as inactive or inconclusive;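 also: 0% = full activity with enzyme and -100% = basal without enzyme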)", "summary_of_the_method": "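Endpoint fluorogenic assay at pH 5.0: compounds (0.7 nM to 77 uM) titrated against 4 nM rice enzyme and 400 uM 4-MU-alpha-glucoside for 20 min at room temperature; NaOH/glycine stop, read ex 365/em 440 nm, Hill-fitted AC50.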"}},
  "note": "A number with no mark means an inactive call. Results filed as inconclusive are left out. Calls of active or inactive are those of the source. Unless noted, calls follow the shape of the dose curve; as a rule, active = well fitted curve in either direction with a large enough effect (not every such curve was filed as active); inconclusive = small, poorly fitted or top-dose-only effect, or another doubt; inactive = flat fitted curve, though single readings scatter.",
  "data": [
    {"compound": "CCN1CCN(c2nc3c(C)cccn3c(=O)c2/C=C(\\C#N)S(=O)(=O)c2ccccc2)CC1", "values": [
      {"measurement": "activity change, negative = inhibition", "setting": "[1]", "result": -5.82, "unit": "%"},
      {"measurement": "activity, negative = inhibition", "setting": "[2]", "result": -5.71, "unit": "%"},
      {"measurement": "Potency", "setting": "[3]", "result": "> 20.6", "unit": "µM"},
      {"measurement": "activation", "setting": "[4]", "result": 5.25, "unit": "%"}
    ]},
    {"compound": "Cc1nnc2c(NC(C)C)nc3ccccc3n12", "values": [
      {"measurement": "activity change, negative = inhibition", "setting": "[1]", "result": 14.9, "unit": "%"},
      {"measurement": "activity, negative = inhibition", "setting": "[2]", "result": -12.6, "unit": "%"},
      {"measurement": "Potency", "setting": "[3]", "result": "> 20.6", "unit": "µM"},
      {"measurement": "Potency", "setting": "[4]", "result": "10 µM (active)"}
    ]},
    {"compound": "CC1(C)CCN(Cc2ccccc2)C1CC#N", "note": "(configuration not stated)", "values": [
      {"measurement": "activity change, negative = inhibition", "setting": "[1]", "result": -13.4, "unit": "%"},
      {"measurement": "activity, negative = inhibition", "setting": "[2]", "result": 6.87, "unit": "%"},
      {"measurement": "Potency", "setting": "[3]", "result": "> 20.6", "unit": "µM"},
      {"measurement": "activation", "setting": "[4]", "result": 7.94, "unit": "%"}
    ]},
    {"compound": "CCCN(CCc1ccccc1)[C@H]1CCc2c(O)cccc2C1", "values": [
      {"measurement": "activity change, negative = inhibition", "setting": "[1]", "result": "9.86% [at 38 µM]"},
      {"measurement": "activity, negative = inhibition", "setting": "[2]", "result": "-8.8% [at 38 µM]"},
      {"measurement": "Potency", "setting": "[3]", "result": "> 46", "unit": "µM"},
      {"measurement": "Potency", "setting": "[5]", "result": "> 46", "unit": "µM"},
      {"measurement": "Potency", "setting": "[6]", "result": "inactive"},
      {"measurement": "outcome", "setting": "[7]", "result": "inactive"},
      {"measurement": "Potency", "setting": "[8]", "result": "inactive"},
      {"measurement": "Potency", "setting": "[9]", "result": "12.6 µM (active)"},
      {"measurement": "Potency", "setting": "[10]", "result": "0.501 µM (active)"},
      {"measurement": "Potency", "setting": "[11]", "result": "0.501 µM (active)"},
      {"measurement": "Potency", "setting": "[12]", "result": "2.82 µM (active)"},
      {"measurement": "Potency", "setting": "[13]", "result": "inactive"},
      {"measurement": "outcome", "setting": "[14]", "result": "inactive"},
      {"measurement": "outcome", "setting": "[15]", "result": "inactive"},
      {"measurement": "outcome", "setting": "[16]", "result": "inactive"}
    ]},
    {"compound": "COc1nc(N(C)S(=O)(=O)c2ccc(C)cc2)nc(C)c1Cl", "values": [
      {"measurement": "activity change, negative = inhibition", "setting": "[1]", "result": -2.26, "unit": "%"},
      {"measurement": "activity, negative = inhibition", "setting": "[2]", "result": 5.02, "unit": "%"},
      {"measurement": "Potency", "setting": "[3]", "result": "> 20.6", "unit": "µM"},
      {"measurement": "activation", "setting": "[4]", "result": -6.79, "unit": "%"}
    ]},
    {"compound": "CCCCn1cnc2c(c1=O)c1nc3ccccc3nc1n2Cc1ccc2c(c1)OCO2", "values": [
      {"measurement": "activity change, negative = inhibition", "setting": "[1]", "result": 29.8, "unit": "%"},
      {"measurement": "activity, negative = inhibition", "setting": "[2]", "result": 10.3, "unit": "%"},
      {"measurement": "Potency", "setting": "[3]", "result": "> 20.6", "unit": "µM"},
      {"measurement": "Potency", "setting": "[4]", "result": "12.6 µM (active)"}
    ]},
    {"compound": "COc1ccc(OC)c2c(N)c(C#N)c(C(F)(F)C(F)(F)F)nc12", "values": [
      {"measurement": "activity change, negative = inhibition", "setting": "[1]", "result": 5.08, "unit": "%"},
      {"measurement": "activity, negative = inhibition", "setting": "[2]", "result": 14, "unit": "%"},
      {"measurement": "Potency", "setting": "[3]", "result": "> 20.6", "unit": "µM"},
      {"measurement": "Potency", "setting": "[4]", "result": "10 µM (active)"}
    ]},
    {"compound": "COC(=O)c1[nH]c2cc(OC)ccc2c1NC(=O)CCN1CCCC(C)(C)C1", "values": [
      {"measurement": "activity change, negative = inhibition", "setting": "[1]", "result": -14.5, "unit": "%"},
      {"measurement": "activity, negative = inhibition", "setting": "[2]", "result": 2.32, "unit": "%"},
      {"measurement": "Potency", "setting": "[3]", "result": "> 20.6", "unit": "µM"},
      {"measurement": "activation", "setting": "[4]", "result": 10.2, "unit": "%"}
    ]},
    {"compound": "O=c1/c(=C\\c2cccn2-c2ccccc2)sc2nc3ccccc3n12", "values": [
      {"measurement": "activity change, negative = inhibition", "setting": "[1]", "result": 2.64, "unit": "%"},
      {"measurement": "activity, negative = inhibition", "setting": "[2]", "result": 14.8, "unit": "%"},
      {"measurement": "Potency", "setting": "[3]", "result": "> 20.6", "unit": "µM"},
      {"measurement": "Potency", "setting": "[4]", "result": "12.6 µM (active)"}
    ]}
  ]
}
